# In the supplement of paper PMC9177965:
# Test system: HT29 RNF43 G659fs (RNF43 659mut, CRISPR-edited)
# Experiment: cell viability activity relative to DMSO (negative = inhibition); higher = more viable cells (less growth inhibition)
# Conditions: 5 µM; 96 h
# Protocol: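 Broad Repurposing Library primary screen at a single dose of 5 uM. HT29 sg-Ctrl and HT29 RNF43 G659fs CRISPR-edited isogenic cells were seeded at 2500 cells/well in 384-well plates in duplicate and treated for 96 h. Viability was read by CellTiter-Glo and reported as % activity relative to DMSO, with MG132 as the positive control (negative = growth inhibition).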
row,Compound,cell viability activity [%]
1,CNC(=O)c1nn(C)c2c1C(C)(C)Cc1cnc(Nc3ccc(N4CCN(C)CC4)cc3)nc1-2,-66.2
2,COc1cc(OC)c(/C=C/S(=O)(=O)Cc2ccc(OC)c(OP(=O)(O)O)c2)c(OC)c1,-26.7
3,O=C1NCCN1CCN1CCC(c2cn(-c3ccc(F)cc3)c3ccc(Cl)cc23)CC1,-93.7
4,Cn1cc(-c2ccncc2)c(-c2ccc(OCc3ccc4ccccc4n3)cc2)n1,-46.2
5,CN1CC[C@H](c2c(O)cc(O)c3c(=O)cc(-c4ccccc4Cl)oc23)[C@H](O)C1,-83.4
6,CSc1ccccc1Nc1nc(N2CCNCC2)nc2c(NCC3CC3)ncnc12,-95.8
7,COCCN1CCN(Cc2ccc(-c3n[nH]c4c3C(=O)c3c(NC(=O)NN5CCOCC5)cccc3-4)cc2)CC1,-78.2
8,CS(=O)(=O)N1CCc2c(-c3cnc(N)nc3)nc(N3CCOCC3)nc21,-53.1
9,CC(C)NC(=O)N1CC[C@H](NC2=Nc3cc(F)ccc3N(CC(F)F)c3ccc(Cl)cc32)C1,-49.3
10,CN(C)CCN1C(=O)c2cccc3cc(N)cc(c23)C1=O,-53.7
11,CC(=O)c1cnc2ccc(-c3cc(Cl)c(O)c(Cl)c3)nc2c1N[C@H]1CC[C@H](CN(C)C)CC1,-89.2
12,Clc1cc(Cl)c(OCC#CI)cc1Cl,-35.5
13,COC(=O)Nc1ccc(-c2nc(N3CCOCC3)c3cnn(C4CCN(Cc5cccnc5)CC4)c3n2)cc1,-55.8
14,Cc1c(-c2ccc(O)cc2)n(Cc2ccc(OCCN3CCCCCC3)cc2)c2ccc(O)cc12,-67.2
15,Cn1cnc2c(F)c(Nc3ccc(Br)cc3F)c(C(=O)NOCCO)cc21,-75.9
